Reference: PubChem BioAssay (NCI)
Compounds without any hit were thinned out: in the full panel of roughly 79,000, 15% have a hit. The source made the active and inactive calls. Rule as the data show it: active = growth inhibition above about 70%; inactive = the rest.

Columns and labels:
[1] = NCI Yeast Anticancer Drug Screen. Data for the rad50 strain (AID 155);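 also: 0% = growth of vehicle-only cultures of the same strain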; conditions: S. cerevisiae rad50 strain growth inhibition; at 50.0 µM; hits give high values
How it was run: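 Relative growth inhibition (compound vs vehicle) was measured in yeast with a defined repair-gene alteration.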

[2] = NCI Yeast Anticancer Drug Screen. Data for the mec2-1 strain (AID 157); conditions: S. cerevisiae mec2-1 strain, at 50.0 µM, hits give high values
How it was run: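 Vehicle-treated cultures served as reference for growth inhibition of compound-exposed mec2-1 yeast.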

[3] = NCI Yeast Anticancer Drug Screen. Data for the sgs1 mgt1 strain (AID 161);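 also: 0% = growth of cultures given vehicle only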; conditions: S. cerevisiae sgs1 mgt1 strain, at 50.0 µM, hits give high values
How it was run: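 Mutant yeast exposed to compound; growth scored against vehicle-only wells.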

[4] = NCI Yeast Anticancer Drug Screen. Data for the cln2 rad14 strain (AID 165);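 also: 0% = growth equal to vehicle treated cultures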; conditions: S. cerevisiae cln2 rad14 strain, at 50.0 µM, hits give high values
How it was run: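 Each compound was tested on cln2 rad14 yeast. Inhibition of growth was calculated against vehicle-exposed controls.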

[5] = NCI Yeast Anticancer Drug Screen. Data for the bub3 strain (AID 167); conditions: S. cerevisiae bub3 mutant strain, at 50.0 µM, hits give high values
How it was run: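 Screening used yeast with an engineered genetic alteration affecting cell cycle control. Compound-exposed cultures were compared with vehicle cultures, and reduced growth was taken as inhibition.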

[6] = NCI Yeast Anticancer Drug Screen. Data for the mlh1 rad18 strain (AID 175); conditions: S. cerevisiae mlh1 rad18 strain growth inhibition; at 50.0 µM; hits give high values
How it was run: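 Vehicle-treated cultures served as the reference for growth inhibition in a yeast strain carrying DNA damage repair alterations exposed to each compound.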

Measured: growth inhibition

O=C1NN2CCCN=C2c2cnccc21
inactive: [1] -12.3% | [2] 4.5% | [3] 11.4% | [4] -34.6% | [5] 27.6% | [6] -7.4%

CCCCCCCCCCCCCCCCS(=O)(=O)c1ccc(S(=O)(=O)F)cc1NC(=O)C(F)(F)F
inactive: [1] -22.4% | [2] -9.9% | [3] -3.6% | [4] 24.1% | [5] 12.6% | [6] 8.2%

COC12CC3(C)C(C4=CC(=O)OC4)CCC3(O)C3CCC4=CC(=O)CCC4(CO1)C32 (stereo unspecified)
inactive: [1] -1.85% | [2] -10.2% | [3] -11.4% | [4] 15.8% | [5] -16.9% | [6] 6.6%

CNC(Cc1ccccc1)c1cccc(OC)c1O (stereo unspecified)
inactive: [1] -7.55% | [2] -25.6% | [3] -53.6% | [4] -28.4% | [5] -14.2% | [6] -10.8%

O=C(O)c1ccccc1Cl
inactive: [1] -8% | [2] -11.5% | [3] 3.75% | [4] 30.9% | [5] 5.2% | [6] 16.4%

COc1ccc2c3c1OC1C(OC)(OC)C=C[C@@]4(Br)[C@@H](C2)N(CC2CC2)CC[C@]314 (stereo partly specified)
inactive: [1] 34.1% | [2] 5.6% | [3] -35.1% | [4] -8.55% | [5] -9.9% | [6] -44.6%

C[C@]12CCc3nonc3C1CC[C@@H]1C2CC[C@@]2(C)C1CC[C@@H]2O (stereo partly specified)
inactive: [1] 3.65% | [2] -0.65% | [3] -0.4% | [4] -53.1% | [5] -7.55% | [6] -2.1%

C=CCOCN1c2cc(OC)c([C@@]3(C(=O)OC)C[C@@H]4CN(CCc5c3[nH]c3ccccc53)C[C@](O)(CC)C4)cc2[C@@]23CCN4CC=C[C@@](CC)([C@@H](OC(C)=O)[C@](O)(C(=O)OC)[C@H]12)[C@H]43
inactive: [1] -21.2% | [2] -8.75% | [3] 2.35% | [4] 0.2% | [5] -0.05% | [6] -16.4%

Cc1ccc2[nH]c(=S)n(-c3cccc(C(F)(F)F)c3)c(=O)c2c1
inactive: [1] 17.8% | [2] 6.35% | [3] 21.4% | [4] 20.7% | [5] 22.6% | [6] 16.5%

Nc1ccc([As](=O)(O)O)cc1C(=O)O
inactive: [1] -16.3% | [2] -18.8% | [3] -6.7% | [4] -11% | [5] 7.2% | [6] -2.3%

CCc1cc[c]([Sb](=[O])([OH])[OH])cc1
inactive: [1] 3.5% | [2] -7.15% | [3] 9.1% | [4] 22.5% | [5] 4.1% | [6] 3.2%

NC(C/C=C/P(=O)(O)O)C(=O)O (stereo unspecified)
inactive: [1] -20.4% | [2] -17.1% | [3] -14.8% | [4] 13.2% | [5] 19.9% | [6] -33%

CC(C)(C)OP(O)(=S)OC(C)(C)C
inactive: [1] 14.5% | [2] 13.2% | [3] 15.8% | [4] 15.2% | [5] 16.1% | [6] 9.55%

CCCCn1c(C)c(C(=O)OCC)c2cc(OCc3ccc(C(=O)Nn4c(C)ccc4C)cc3)c(Br)cc21
inactive: [1] 7.1% | [2] -30.7% | [3] -15.5% | [4] -18.6% | [5] -27.4% | [6] -20.1%

CC(C)N([PH2+]N(C(C)C)C(C)C)C(C)C.[C-]#[O+].[C-]#[O+].[C-]#[O+].[C-]#[O+].[C-]#[O+].[Mo]
inactive: [1] 9.4% | [2] 15.9% | [3] -2.2% | [4] 17.1% | [5] 6.35% | [6] -1.35%

COCC1OC2OC3C(COC)OC(OC4C(COC)OC(OC5C(COC)OC(OC6C(COC)OC(OC7C(COC)OC(OC8C(COC)OC(OC1C(O)C2O)C(O)C8O)C(O)C7O)C(O)C6O)C(O)C5O)C(O)C4O)C(O)C3O (stereo unspecified) (tested in a mixture with another compound)
inactive: [1] 13.2% | [2] -13.6% | [3] -4.6% | [4] 20.1% | [5] -18.8% | [6] -64.7%

CC(=O)OC1CCC2(C)C(=CCC3C4C/C(=C\N5CCCC5)C(=O)C4(C)CCC32)C1 (stereo unspecified)
active: [2] 99% | [4] 98.8% | [5] 97.2% | [6] 95.3%
inactive: [1] 51% | [3] 46.8%

O=C(O)CCCc1ccc(N(CCCl)OCCCl)cc1
inactive: [1] -21.1% | [2] -3.3% | [3] 16.7% | [4] 10.2% | [5] 13.3% | [6] -0.25%

[Pd].c1ccc([PH+](CC[PH+](c2ccccc2)c2ccccc2)c2ccccc2)cc1.c1ccc([PH+](CC[PH+](c2ccccc2)c2ccccc2)c2ccccc2)cc1
inactive: [1] 24.8% | [2] 12.8% | [3] 59.5% | [4] 15.1% | [5] 15.7% | [6] 24.2%

Cc1nnn[n-]1.N.N.N.N.N.[Cl-].[Co+3]
inactive: [1] 3.15% | [2] -6.95% | [3] -9.55% | [4] 2.4% | [5] -0.15% | [6] -16.5%

C1=C(c2ccccc2)CCN(C2(c3ccccc3)CCCCC2)C1
inactive: [1] -5.6% | [2] 0.75% | [3] -4.2% | [4] -33.5% | [5] 16.5% | [6] 9.35%

c1cc(C[N+]23CN4CN(CN(C4)C2)C3)cs1
inactive: [1] -5.75% | [2] 14.2% | [3] 3.95% | [4] -7.65% | [5] 1.55% | [6] -13.7%

Oc1ccc(CC2NCCc3cc(O)c(O)cc32)cc1O (stereo unspecified)
inactive: [1] 17.5% | [2] -4.15% | [3] 26.3% | [4] 24.3% | [5] 26.4% | [6] 23.1%

COc1ccc(C(=O)O)cc1[N+](=O)[O-] (tested in a mixture with another compound)
inactive: [1] 9.25% | [2] 4.45% | [3] 5.55% | [4] 7.4% | [5] 11.4% | [6] 15.1%

CS(=O)(=O)c1ccc([As](=O)(O)O)cc1
inactive: [1] 5.7% | [2] 0.1% | [3] 20.6% | [4] -34.1% | [5] 5.2% | [6] -11.8%

NC1Cc2cc(O)ccc2C1=O (stereo unspecified)
inactive: [1] -5.95% | [2] 22.2% | [3] -3.35% | [4] 20.2% | [5] 22.8% | [6] 0.7%

CCCOP1(=O)C=C(C)C(Cl)=C(C)C1 (stereo unspecified)
inactive: [1] 33.5% | [2] -4.6% | [3] 20% | [4] -1.45% | [5] -14.7% | [6] 34.8%

Cc1ccc(N=C2OP(=O)(Nc3ccc(C)cc3)Oc3ccccc32)cc1 (stereo unspecified)
inactive: [1] -11.3% | [2] -44.8% | [3] -23.6% | [4] 0.3% | [5] -6% | [6] -19.9%

O=C1NCC2C3CCC(O3)C12 (stereo unspecified)
inactive: [1] -6.3% | [2] -16.1% | [3] 7.95% | [4] -10.2% | [5] -17.4% | [6] -12.1%

C[C@]12CC[C@H](O)C=C1CC[C@@H]1[C@@H]2CC[C@]2(C)C(c3ccc(=O)oc3)CC[C@]12O (stereo partly specified)
inactive: [1] -2.85% | [2] -12.9% | [3] 17.9% | [4] 10.9% | [5] 0.05% | [6] 8.75%

Nc1ccc(N)cc1
inactive: [1] 10.9% | [2] 25.8% | [3] -23.7% | [4] -7.4% | [5] -5.9% | [6] -1%

CCOC(=O)C1C2(C(C)=O)C=Nc3c(C#N)cnn3C12C(=O)OCC (stereo unspecified)
inactive: [1] 0.9% | [2] -3.35% | [3] 4.85% | [4] 28.4% | [5] 4.2% | [6] -7.95%

O=C(O)CP(=S)(S)c1ccccc1 (stereo unspecified)
inactive: [1] -28.5% | [2] -32.9% | [3] -26.4% | [4] 2.4% | [5] -27.8% | [6] -39.5%

C=C(C)CNC1=C(C)C(=O)C2=C(C1=O)[C@H](COC(N)=O)[C@]1(OC)[C@@H]3N[C@@H]3CN21
inactive: [1] 5.15% | [2] -9.35% | [3] 13.3% | [4] 23.9% | [5] 19.4%
active: [6] 74.7%

[Cu].[NH2-].[NH2-].[NH2-].[NH2-]
inactive: [1] -21.8% | [2] -15.8% | [3] -23.1% | [4] -64.8% | [5] -4.05% | [6] -23.6%

COC(=O)c1ccccc1NC(C)=O
inactive: [1] -13.8% | [2] -9.25% | [3] -8.95% | [4] -38.4% | [5] -8.5% | [6] 2.15%
